From PubChem BioAssay (NCATS)
Records with an inconclusive call do not appear. Where a call stands in place of a potency, no number is given. Calls of active or inactive are those of the source. Calls come from the whole dose curve; as a rule, active = well fitted curve in the direction sought with a large enough effect; inconclusive = small, poorly fitted or top-dose-only effect, or another doubt; inactive = no such curve, though single readings can be large; an effect the other way counts as inactive or inconclusive.

What was measured:
[1] = qHTS of pediatric cancer cell lines to identify multiple opportunities for drug repurposing: Primary screen for RD cells (AID 1347104); note: nearly all actives have a fitted effect of over 55% in size
Summary of the method: (§1)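 Viability was measured as metabolically active cells after 48 hours of treatment, read by CellTiter-Glo luminescence. Compounds were tested at multiple final concentrations, giving concentration-response curves.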

[2] = qHTS of pediatric cancer cell lines to identify multiple opportunities for drug repurposing: Primary screen for MG 63 (6-TG R) cells (AID 1347105); note: nearly all actives have a fitted effect of over 50% in size
Summary of the method: as §1

[3] = qHTS of pediatric cancer cell lines to identify multiple opportunities for drug repurposing: Primary screen for control Hh wild type fibroblast cells (AID 1347106);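 note: series mostly up to about 46 µM; a drop in luminescence marks cytotoxicity and a rise apparent proliferation; nearly all actives have a fitted effect of over 55% in size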
Summary of the method: (§2)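 Viability after 48 h compound treatment at 37C, 500-1,000 cells/well, read as ATP luminescence with CellTiter-Glo. Primary screens used 11-point (MIPE, 0.78 nM-46 µM) or 8-point (NPC, 0.59 nM-46 µM) final concentrations; follow-up screens used 11-point dilutions.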

[4] = qHTS of pediatric cancer cell lines to identify multiple opportunities for drug repurposing: Primary screen for Rh30 cells (AID 1347107); note: series mostly up to about 46 µM; nearly all actives have a fitted effect of over 75% in size
Summary of the method: as §2

[5] = qHTS of pediatric cancer cell lines to identify multiple opportunities for drug repurposing: Primary screen for Rh41 cells (AID 1347108);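 note: series mostly up to about 46 µM; luminescence drop marks cytotoxic hits; nearly all actives have a fitted effect of over 70% in size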
Summary of the method: as §1

[6] = qHTS of pediatric cancer cell lines to identify multiple opportunities for drug repurposing: Confirmatory screen for A673 cells (AID 1347110); note: nearly all actives have a fitted effect of over 65% in size
Summary of the method: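 Cells plated at 500-1,000/well were treated five hours later with multi-point dilutions up to 46 µM final. After two days, CellTiter-Glo was added and luminescence read.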

[7] = qHTS of pediatric cancer cell lines to identify multiple opportunities for drug repurposing: Confirmatory screen for NB1643 cells (AID 1347109); note: nearly all actives have a fitted effect of over 45% in size
Summary of the method: as §2

[8] = qHTS of pediatric cancer cell lines to identify multiple opportunities for drug repurposing: Confirmatory screen for SK-N-MC cells (AID 1347111);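 note: potency is the fitted concentration of half-maximal effect; cells exposed to compound for 48 h before the readout; nearly all actives have a fitted effect of over 70% in size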
Summary of the method: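 SK-N-MC cells at 500-1,000 cells/well in growth media were pre-incubated 5 h, then exposed to compounds at 11-point dilutions for 48 h at 37 degrees C, 5% CO2. Viability was read as CellTiter-Glo luminescence.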

[9] = qHTS of pediatric cancer cell lines to identify multiple opportunities for drug repurposing: Confirmatory screen for BT-12 cells (AID 1347112); note: nearly all actives have a fitted effect of over 55% in size
Summary of the method: as §2

[10] = qHTS of pediatric cancer cell lines to identify multiple opportunities for drug repurposing: Confirmatory screen for NB-EBc1 cells (AID 1347115); note: nearly all actives have a fitted effect of over 45% in size
Summary of the method: as §2

SMILES	Potency [1]	Potency [2]	Potency [3]	Potency [4]	Potency [5]	Potency [6]	Potency [7]	Potency [8]	Potency [9]	Potency [10]
CCS(=O)(=O)C(C)(C)S(=O)(=O)CC	inactive	inactive	inactive	inactive	inactive	–	–	–	–	–
Nc1ccc(N)cc1	inactive	inactive	inactive	inactive	inactive	–	–	–	–	–
NCc1cccnc1	inactive	inactive	inactive	inactive	inactive	–	–	–	–	–
CCCC(C)C1(CC)C(=O)N=C(S)NC1=O (stereo not given)	inactive	inactive	inactive	inactive	inactive	–	–	–	–	–
C[C@@H]1CN(C2CCC(C#N)(c3ccc(F)cc3)CC2)CC[C@]1(C(=O)O)c1ccccc1 (stereo not given in full)	inactive	inactive	inactive	inactive	inactive	–	–	–	–	–
CC(Cc1ccc2c(c1)OCO2)NO (stereo not given)	inactive	inactive	inactive	inactive	inactive	–	–	–	–	–
CCC(=O)C(CCN(C)C)(c1ccccc1)c1ccccc1	inactive	inactive	inactive	inactive	inactive	–	–	–	–	–
CCOC(=O)C1(c2ccccc2)CCN(CCc2ccc(N)cc2)CC1	inactive	inactive	inactive	inactive	inactive	–	–	–	–	–
C[N+](C)(C)CCOC(=O)C(O)(c1ccccc1)c1ccccc1	inactive	inactive	inactive	inactive	inactive	–	–	–	–	–
C[N+]1(C)[C@@H]2CC[C@H]1CC(OC(=O)C(CO)c1ccccc1)C2 (stereo not given in full)	inactive	inactive	inactive	inactive	inactive	–	–	–	–	–
CNC(C)Cc1ccccc1OC (stereo not given)	inactive	inactive	inactive	inactive	inactive	–	–	–	–	–
COc1cc(CC(C)N)cc2c1OCO2 (stereo not given)	inactive	inactive	inactive	inactive	inactive	–	–	–	–	–
CCC(=O)O[C@H]1CC[C@H]2[C@@H]3CCC4=CC(=O)CC[C@]4(C)[C@H]3CC[C@]12C	inactive	inactive	inactive	inactive	inactive	–	–	–	–	–
CCNc1nc(Cl)nc(NCC)n1	inactive	inactive	inactive	inactive	inactive	–	–	–	–	–
CC#C[C@]1(O)CC[C@H]2[C@@H]3C[C@H](C)C4=CC(=O)CC[C@]4(C)[C@H]3CC[C@@]21C	inactive	inactive	inactive	inactive	inactive	–	–	–	–	–
C=CC[C@]1(O)CC[C@H]2[C@@H]3CCC4=CC(=O)CCC4=C3C=C[C@@]21C	inactive	inactive	inactive	inactive	inactive	–	–	–	–	–
Cc1nnc2n1-c1sc(CCC(=O)N3CCOCC3)cc1C(c1ccccc1Cl)=NC2	inactive	inactive	inactive	inactive	inactive	–	–	–	–	–

SMILES	Potency [1]	Potency [2]	Potency [3]	Potency [4]	Potency [5]	Potency [6]	Potency [7]	Potency [8]	Potency [9]	Potency [10]
CCC1(c2cccc(O)c2)CCCCN(C)C1 (stereo not given)	inactive	inactive	inactive	inactive	inactive	–	–	–	–	–
Cc1cccc(Cc2cnc[nH]2)c1C	inactive	inactive	inactive	inactive	inactive	–	–	–	–	–
CN1C[C@@H](NS(=O)(=O)N(C)C)C[C@@H]2c3cccc4c3c(cn4C)C[C@H]21	inactive	inactive	inactive	inactive	inactive	–	–	–	–	–
CCOC(=O)C(c1c(O)c2ccccc2oc1=O)c1c(O)c2ccccc2oc1=O	inactive	inactive	inactive	inactive	inactive	–	–	–	–	–
COc1cc(N)c(Cl)cc1C(=O)NC1CN2CCC1CC2 (stereo not given)	inactive	inactive	inactive	inactive	inactive	–	–	–	–	–
CC(C(O)c1ccccc1)N(C)C/C=C/c1ccccc1 (stereo not given)	inactive	inactive	inactive	inactive	inactive	–	–	–	–	–
COc1ccc(C(=O)N2CCCC2=O)cc1	inactive	inactive	inactive	inactive	inactive	inactive	–	–	–	–
O=c1n(Cl)c(=O)n(Cl)c(=O)n1Cl	inactive	inactive	inactive	inactive	inactive	–	–	–	–	–
CCN1CCCC1CNC(=O)C(O)(c1ccccc1)c1ccccc1 (stereo not given)	inactive	inactive	inactive	inactive	inactive	–	–	–	–	–
CC(Cc1ccccc1)NCCCCl (stereo not given)	inactive	inactive	inactive	inactive	inactive	–	–	–	–	–
CCN(Cc1ccc(Cl)nc1)/C(=C/[N+](=O)[O-])NC	inactive	inactive	inactive	inactive	inactive	–	–	–	–	–
COC(=O)C1=CCCN(C)C1	inactive	inactive	inactive	inactive	inactive	inactive	inactive	18.5 µM (active)	inactive	inactive
CN(C)C(=O)Oc1cc(OC(=O)N(C)C)cc(C(O)CNC(C)(C)C)c1 (stereo not given)	inactive	inactive	inactive	inactive	inactive	–	–	–	–	–
CC1Sc2c(C(=O)O)c(=O)c3cc(F)c(N4CCNCC4)cc3n21 (stereo not given)	inactive	inactive	inactive	inactive	inactive	–	inactive	14.7 µM (active)	inactive	inactive
CN1C(=O)CN=C(c2ccccc2)c2cc([N+](=O)[O-])ccc21	inactive	inactive	inactive	inactive	inactive	–	–	–	–	–
COP(=S)(OC)Oc1ccc(S(N)(=O)=O)cc1	inactive	inactive	inactive	inactive	inactive	–	–	–	–	–
O=C(O)c1nn(Cc2ccc(Cl)cc2Cl)c2ccccc12	inactive	inactive	inactive	inactive	inactive	–	–	–	–	–
